The text below walks through data of PubChem BioAssay.

A short description of one assay: small-molecule microarray binders of probe aDKK1, primary screen, biochemical, biotinylated probe, 635/667 nm fluorescence (AID 1099).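 Note: score merges 667nm spot fluorescence with signal to noise across triplicate slides; reference of the scale not given here.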 The conditions noted are these: higher = more signal.
In turn, `C=CCN1C(=O)[C@]2(Cc3ccccc31)N=C(c1ccc(OCCCO)cc1)O[C@@H]2c1ccccc1` came in with a composite z-score of 0.779. In turn, `CCCC[C@H]1OB(O)C[C@H]2C1=C(C)Cn1c(=O)n(-c3ccccc3)c(=O)n12` gave a composite z-score of -0.291. The same measure, in the same setting: as for `CCN(CC)c1ccc(N2CC=CC34O[C@@H]5C=CCOC(=O)[C@@H]5[C@H]3C(=O)N(CCCCCO)[C@@H]4C2=O)cc1` (stereo partly drawn), the figure is -0.0647.

`C#C[C@H]1Oc2ccccc2S(=O)(=O)N2CCC[C@@H]12` gave a composite z-score of -0.215. As for `O=C1C[C@@](C(=O)O)(c2ccc([N+](=O)[O-])cc2)[C@@H](c2ccc(CO)cc2I)N1CC12CC3CC(CC(C3)C1)C2`, the composite z-score is 1.23. Still for that read-out and setting: the figure for `CCOC(=O)N1C(c2ccc(OCCCO)cc2)=NC(C(=O)OC)N1C(=O)OCC` (stereo not drawn) is -0.164.

Another assay is described as follows: small-molecule microarray binders of probe aCHRDL2, primary screen, biochemical, biotinylated probe, 635/667 nm fluorescence (AID 1100). The conditions noted are these: higher = more signal.
The molecule `C=C(CCCC)C(=O)CC[C@@H](OC(=O)c1ccccc1-c1ccccc1C(=O)O)c1ccc(CO)o1` displayed a composite z-score of -0.301. In the case of `O=C1c2ccccc2[C@](Cc2ccccc2I)(C(=O)O)[C@H](c2ccc(CO)cc2)N1Cc1ccccc1C(F)(F)F`, the composite z-score is -0.388.

In turn, `O[C@@H](Cc1ccccc1)[C@@H](/C=C/c1ccccc1)NCc1ccccc1Br` yielded a composite z-score of 1.16. Still for that read-out and setting: the figure for `O=C(NCc1ccccc1)[C@@H]1c2ccccc2C(=O)N(Cc2cc(F)cc(C(F)(F)F)c2)[C@H]1c1ccc(CO)cc1` is 0.519. Still for that read-out and setting: the figure for `CCCCN1CC=CC23O[C@@H]4/C=C\CCCOC(=O)C4[C@H]2C(=O)N(C(C)CO)[C@@H]3C1=O` (stereo partly drawn) is -0.305.

`CC(C)C(CO)N1C(=O)[C@@H]2[C@H]3C(=O)OCC=C[C@H]3OC23C=CCN(c2ccc4ccccc4c2)C(=O)[C@@H]13` (stereo partly drawn) displayed a composite z-score of 0.343.

On to `C=C(/C(=C/C[C@@H](OC(=O)c1ccncc1)c1ccc(CO)o1)c1cc(C(=O)OC)ccc1OC)C(C)C`, for which the composite z-score was -0.109.
